Screening data as filed in PubChem.
Only some compounds are listed: those with a hit (about 7.8% of all), similar ones and a draw of the others.
NOMO-1 viab – STK33 inhibitor candidate reducing NOMO-1 cell viability. inhibition, % (no concentration beside the values). 37,000 compounds, 7.5% hits. NOMO-1 AML viability, CellTiter-Glo luminescence, 72 h; in the data active = inhibition above about 80%; inconclusive = no clear call, values can overlap the other calls
Shh pathway inh – Sonic Hedgehog pathway inhibition | 22,000 compounds, 2.1% hits | AID 2313 | Shh-LIGHT2 Gli-luciferase reporter, 30 h | inhibition, % (no concentration beside the values);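 active = mean inhibition across valid replicates above about 65%, limit read from the data; inconclusive = mean under the limit, yet half or more replicates past it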;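 note: pathway switched on by Shh-conditioned medium diluted 1 in 25 in low serum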
PD-1 reversal – reversal of PD-1 mediated T-cell inhibition. primary human CD4 T cells, PD-L1 beads, CellTiter-Glo 96 h. 29,000 tested, under 10 active. activation, % (test concentration not listed). AID 2316; call rule not given here
MITF inhib – inhibitors of MITF; 37,000 compounds, 0.28% hits; AID 2240; inhibition, % (test concentration not listed); TRPM1 promoter luciferase, luminescence, 24 h; in the data active = inhibition above about 85%; inconclusive = no clear call, values can overlap the other calls; inactive = below about 68%;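 note: human melanocyte line stably carrying TRPM1 promoter luciferase reporter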
Large screens that a line does not name were inactive.

Fc1cc(F)c(NC(=S)N2CCOCC2)c(F)c1	none
S=C(CC(=S)N1CCOCC1)N1CCOCC1	NOMO-1 viab 86
Cc1noc(C)c1S(=O)(=O)Nc1ccc2c(c1)CC(=O)N([C@H](C)CO)C[C@@H](C)[C@H](CN(C)Cc1ccc(C(=O)Nc3ccccc3N)cc1)O2	none (no result: Shh pathway inh)
COc1ccc(CN(C)C[C@@H]2OCCCC[C@@H](C)Oc3ccc(NC(=O)Nc4ccc(OC)cc4)cc3C(=O)N([C@H](C)CO)C[C@@H]2C)cc1	none
C[C@H]1CN([C@@H](C)CO)C(=O)c2cccc(NC(=O)Nc3ccc(F)cc3)c2O[C@@H]1CN(C)Cc1ccc(-c2ccccc2)cc1	none (no result: PD-1 reversal)
C[C@@H]1CN([C@H](C)CO)C(=O)c2cc(NS(=O)(=O)c3ccc(F)cc3)ccc2O[C@H]1CN(C)Cc1ccc(Oc2ccccc2)cc1	NOMO-1 viab 114 (no result: Shh pathway inh, PD-1 reversal)
COC(=O)CNC(=O)c1cn(-c2ccccc2)nc1-c1ccccc1	none (no result: Shh pathway inh)
C[C@@H]1CCCCO[C@@H](CN(C)Cc2ccc(C(=O)Nc3ccccc3N)cc2)[C@@H](C)CN([C@H](C)CO)C(=O)c2cc(NS(=O)(=O)c3ccc(Cl)cc3)ccc2O1	NOMO-1 viab 127 (no result: Shh pathway inh)
CCNC(=O)c1ccc(Cl)s1	none
Clc1ccc(C2=NN=C(N3CCCC3)SC2)cc1	NOMO-1 viab 99 (no result: Shh pathway inh)
O=C(O)CCC(=O)Nc1cccc(C(F)(F)F)c1	none (no result: Shh pathway inh, PD-1 reversal)
Cc1cccc(Cn2nc(C(C)(C)C)cc2C(=O)Nc2cccnc2)c1	NOMO-1 viab inconclusive
C=CCSc1nc(N)c(C(=O)Nc2ccccc2)cc1C(N)=O	none
COc1ccc(NC(=O)Nc2cccc3c2O[C@@H](CN(C)Cc2ccc(Cl)c(Cl)c2)[C@@H](C)CN([C@H](C)CO)C3=O)cc1	NOMO-1 viab 97
C[C@@H]1CN([C@H](C)CO)C(=O)Cc2cc(NC(=O)Nc3cccc4ccccc34)ccc2O[C@@H]1CN(C)Cc1ccccc1	NOMO-1 viab 88
Cc1ccc(S(=O)(=O)Nc2cccc3c2O[C@@H](CN(C)C(=O)NC2CCCCC2)[C@@H](C)CN([C@@H](C)CO)C3=O)cc1	none
Clc1ccc(Sc2cn[nH]c2-c2ccc3c(c2)OCCO3)cc1	NOMO-1 viab inconclusive, Shh pathway inh 79
C[C@@H]1CN([C@H](C)CO)C(=O)c2cc(NC(=O)Cc3ccccc3)ccc2O[C@H]1CN(C)Cc1ccc2c(c1)OCO2	none (no result: Shh pathway inh)
C=CCNC(=O)COc1ccc(Cl)cc1Cl	NOMO-1 viab 115
C[C@@H]1CCCCO[C@H](CN(C)Cc2ccccc2)[C@@H](C)CN([C@H](C)CO)C(=O)c2cc(NC(=O)Nc3ccc(F)cc3)ccc2O1	Shh pathway inh 67
Cc1cccc(-c2nnc(SCC(=O)Nc3ccccc3F)o2)c1	MITF inhib 88 (no result: Shh pathway inh)
O[C@H]1C=C2CCN3Cc4cc5c(cc4C(C23)[C@@H]1O)OCO5 (some centres not stated)	NOMO-1 viab 110, Shh pathway inh 99 (no result: PD-1 reversal)
C[C@@H]1CN([C@H](C)CO)C(=O)c2cc(NC(=O)Nc3cccc4ccccc34)ccc2O[C@H]1CN(C)Cc1ccc(Cl)c(Cl)c1	NOMO-1 viab 112 (no result: Shh pathway inh)
COc1ccc(NC(=O)N(C)C[C@@H]2Oc3ccc(NS(=O)(=O)c4ccc(Cl)cc4)cc3CC(=O)N([C@@H](C)CO)C[C@@H]2C)cc1	none (no result: PD-1 reversal)
COc1c(CO)c(O)cc2c1C(=O)c1ccccc1C2=O	none
COC(=O)c1cc(OC)c(OC)cc1NC(=O)COc1ccc(Cl)cc1Br	none (no result: Shh pathway inh)
CC(=O)N1c2ccccc2C(C)(c2ccccc2)CC1(C)C (configuration not stated)	NOMO-1 viab inconclusive
O=c1cc(-c2ccccc2)nc2scc(-c3ccccc3)n12	none
C[C@H](CO)N1C[C@H](C)[C@H](CN(C)S(=O)(=O)c2cn(C)cn2)Oc2ccc(NC(=O)Nc3ccc(C(F)(F)F)cc3)cc2CC1=O	NOMO-1 viab 125 (no result: PD-1 reversal)
C[C@H](CO)N1C[C@H](C)[C@@H](CN(C)Cc2ccncc2)Oc2ccc(NC(=O)Cc3cn(C)c4ccccc34)cc2C1=O	NOMO-1 viab 92
CC1(C)CC(=O)C2=C(C1)Nc1ccc3ccccc3c1C2c1cccnc1 (configuration not stated)	NOMO-1 viab inconclusive, Shh pathway inh inconclusive
C[C@@H]1CN([C@H](C)CO)C(=O)Cc2cc(NS(=O)(=O)c3ccc(F)cc3)ccc2O[C@H]1CN(C)Cc1ccc(C(=O)Nc2ccccc2N)cc1	NOMO-1 viab inconclusive (no result: Shh pathway inh)
C[C@H]1CN([C@@H](C)CO)C(=O)c2cccc(NC(=O)Nc3ccc(C(F)(F)F)cc3)c2O[C@@H]1CN(C)C(=O)Nc1cccc2ccccc12	NOMO-1 viab 102 (no result: PD-1 reversal)
Cc1ccc(Oc2ncccc2NC(=O)C(=S)NCc2ccccc2)c2c1CCC2	none
Cc1ccc(S(=O)(=O)Nc2ccc3c(c2)CC(=O)N([C@H](C)CO)C[C@@H](C)[C@@H](CN(C)Cc2ccc(Cl)c(Cl)c2)O3)cc1	NOMO-1 viab 116
Cc1noc(C)c1S(=O)(=O)Nc1ccc2c(c1)CC(=O)N([C@H](C)CO)C[C@@H](C)[C@@H](CN(C)Cc1ccc(C(=O)Nc3ccccc3N)cc1)O2	NOMO-1 viab 100 (no result: Shh pathway inh)
N#C/C(=C\Nc1cccc(Cl)c1)S(=O)(=O)c1ccc(Cl)cc1	NOMO-1 viab 84, Shh pathway inh inconclusive
CC1=CC[C@@]2(C)CC[C@@](O)(C(C)C)[C@@H]2[C@@H](O)C1	none
COc1ccc(CN(C)C[C@H]2OCCCC[C@@H](C)Oc3ccc(NC(=O)Nc4ccc(C(F)(F)F)cc4)cc3C(=O)N([C@H](C)CO)C[C@@H]2C)cc1	NOMO-1 viab 85, Shh pathway inh inconclusive (no result: PD-1 reversal)
CCN1C2=C(C(=O)CC(C)(C)C2)C(c2ccc(OC)cc2)C2=C1CC(C)(C)CC2=O	none
C[C@H]1CN([C@@H](C)CO)C(=O)Cc2cc(NC(=O)Nc3ccc(C(F)(F)F)cc3)ccc2O[C@@H]1CN(C)Cc1ccc(C(F)(F)F)cc1	NOMO-1 viab 126.1
Cc1cc(Cl)ccc1N(CC(=O)Nc1cc(Cl)cc(Cl)c1)S(C)(=O)=O	NOMO-1 viab 90 (no result: Shh pathway inh)
C[C@@H]1CN([C@@H](C)CO)C(=O)c2cc(NC(=O)Cc3cn(C)c4ccccc34)ccc2O[C@H]1CN(C)Cc1ccc(-c2ccccc2)cc1	none
C[C@@H]1CCCCO[C@@H](CN(C)Cc2ccc(C(F)(F)F)cc2)[C@@H](C)CN([C@H](C)CO)C(=O)c2cc(NS(=O)(=O)c3ccc(Cl)cc3)ccc2O1	NOMO-1 viab 111
CSc1sc(C(=O)O)c2c1S(=O)(=O)N(C)c1ccccc1-2	none (no result: Shh pathway inh)
C[C@H](CO)N1C[C@H](C)[C@@H](CN(C)Cc2ccc(-c3ccccc3)cc2)Oc2c(NC(=O)Nc3ccc(F)cc3)cccc2C1=O	none
C[C@@H]1CN([C@H](C)CO)C(=O)c2cccc(NC(=O)Nc3ccc(F)cc3)c2O[C@@H]1CN(C)Cc1ccc(-c2ccccc2)cc1	NOMO-1 viab 82
C[C@H]1CN([C@@H](C)CO)C(=O)Cc2cc(NC(=O)Nc3ccc(F)cc3)ccc2O[C@@H]1CN(C)CC1CCCCC1	NOMO-1 viab 99
COc1c(-c2ccccc2)oc2c(CC=C(C)C)c3c(c(OC)c2c1=O)C=CC(C)(C)O3	none (no result: PD-1 reversal)
Cc1ccc(C(=O)Cn2c3c(sc2=N)CCCC3)cc1	Shh pathway inh 76, MITF inhib 88 (no result: PD-1 reversal)
C[C@@H]1CN([C@H](C)CO)C(=O)Cc2cc(NC(=O)Nc3ccc(C(F)(F)F)cc3)ccc2O[C@H]1CN(C)Cc1ccc2c(c1)OCO2	none (no result: Shh pathway inh, PD-1 reversal)
C[C@H]1CN([C@@H](C)CO)C(=O)Cc2cc(NC(=O)Nc3ccc4c(c3)OCO4)ccc2O[C@@H]1CN(C)CC1CCCCC1	NOMO-1 viab 92
C[C@@H]1CN([C@@H](C)CO)C(=O)Cc2cc(NC(=O)Nc3ccc(C(F)(F)F)cc3)ccc2O[C@@H]1CN(C)S(=O)(=O)c1cn(C)cn1	NOMO-1 viab 112, Shh pathway inh inconclusive
